# Laboratory results: PubChem BioAssay (Tox21)
# Results filed as inconclusive are left out. A call without a number means that no potency is given here. Activity calls are given as the source filed them. The call rests on the fitted dose curve; in most records, active means well fitted activation curve with a large enough effect in the repeat runs; inconclusive means weak or mixed curves; inactive means flat fitted curve, though single readings scatter.
# Experiment: A CellTox Green Cytotoxicity Assay to monitor cytotoxicity in HepG2 cells - 8 hour (AID 1224890); further: nearly all actives have a fitted effect of over 45% in size
# Conditions: CellTox Green fluorescence; series mostly up to 76.8 µM
# Text: National Center for Advancing Translational Sciences [NCATS]
# NIH Chemical Genomics Center [NCGC]
# U.S. Environmental Protection Agency [EPA]
# National Institutes of Environmental Health Sciences [NIEHS]
# National Toxicology Program [NTP]
# Cell-based models are critical for drug discovery. Determining the natural cytotoxic effects resulting from test compounds is an essential research activity. A CellTox Green Cytotoxicity Assay to monitor cytotoxicity in real time of continues cell culture during 40 hours of the compound treatment was used to screen Tox21 10K library compounds in HepG2 cells. CellTox Green Cytotoxicity Assay is a nonlytic, homogeneous, biofluorescent method to measure cytotoxicity in cell culture after experimental manipulation. The assay system uses a proprietary asymmetric cyanine dye that is excluded from viable cells but preferentially stains the dead cell's DNA. […] Viable cells produce no appreciable increases in fluorescence. Therefore, the fluorescence signal produced by the binding interaction with dead cell DNA is proportional to cytotoxicity.
# The mixture of HepG2 cell suspension and reagents were dispensed at 600cells/6 ul/well in 1536-well tissue culture treated black solid bottom plates using a Multidrop dispenser. After the assay plates were incubated at a 37 C/5% CO2 incubator for 5 hours, 23 nL of compounds dissolved in DMSO, positive and negative controls was transferred to the assay plate by a pintool work station. The plates were incubated at 37 C for 40 hours. The fluorescence intensity were measured at 0h, 8h, 16h, 24h, 32h and 40h time points using ViewLux plate reader during compound treatment.
SMILES,Potency,cytotoxicity increase
CCC(=O)OCCOc1ccccc1,inactive,–
Cc1ccc(N)nc1,inactive,–
CN(C)c1cc(NC(=O)CNC(C)(C)C)c(O)c2c1C[C@H]1C[C@H]3[C@H](N(C)C)C(=O)C(C(N)=O)=C(O)[C@@]3(O)C(=O)C1=C2O,inactive,–
CCN(CC)CC(=O)Oc1ccc(NC(C)=O)cc1,inactive,–
O=C(O)Cc1c(Cl)ccc(Cl)c1Cl,inactive,–
CCCCCCCCCCCC(C)=O,inactive,–
Cc1ccc(S(=O)(=O)NC(=O)NN2CC3CCCC3C2)cc1 (stereo not given),inactive,–
C[C@]12C=CC(=O)C=C1[C@@H](F)C[C@@H]1[C@@H]2[C@@H](O)C[C@@]2(C)[C@H]1CC[C@]2(O)C(=O)CO,inactive,–
CC(O)C(CO)C(C)O (stereo not given),inactive,–
N#CC1(N)CCCCC1,inactive,–
CC(C)=CCC/C(C)=C\C#N,inactive,–
CCOc1ccccc1OCCN[C@H](C)Cc1ccc(OC)c(S(N)(=O)=O)c1,inactive,–
C=CCCCCCCCCCCCCCC,–,8.14% [at 15.8 µM] (inactive)
Cc1cc(C)c(N)c(Cl)c1,inactive,–
CCNC(=O)C(C)OC(=O)Nc1ccccc1 (stereo not given),inactive,–
OCCC(F)(F)C(F)(F)C(F)(F)C(F)(F)C(F)(F)C(F)(F)F,inactive,–
CCCC(C)C(O)CC (stereo not given),inactive,–
CCCCCCCCCCCBr,inactive,–
CCCCC(CC)COC(=O)CC#N (stereo not given),inactive,–
CCCC(=O)C(CC)Sc1ccoc1C (stereo not given),inactive,–

SMILES,Potency,cytotoxicity increase
Cc1cc2c(cc1CC(=O)c1sccc1S(=O)(=O)Nc1onc(C)c1Cl)OCO2,inactive,–
Cc1ccc(NC(N)=O)cc1,inactive,–
CC(C)CC(O)Cc1ccccc1 (stereo not given),inactive,–
CN(C)c1ccncc1,inactive,–
CCOC(=O)CC,inactive,–
CCCCCCCCCCCCCCCC(=O)OC,–,-16.6% [at 15.8 µM] (inactive)
Cc1ccc2cccnc2c1,inactive,–
C=CCN1CCc2nc(N)sc2CC1,inactive,–
CSC(=O)c1cccc2nnsc12,inactive,–
COc1cc2nc(N3CCN(C(=O)C4CCCO4)CC3)nc(N)c2cc1OC (stereo not given),inactive,–
CC(CC(=O)Cl)CC(C)(C)C (stereo not given),inactive,–
COC(=O)c1ccc(NC(C)=O)cc1OC,inactive,–
CC(C)(O)CCCC1=CCC(C=O)CC1 (stereo not given),inactive,–
BrCCOc1ccccc1,inactive,–
CCCCCCCCS(=O)(=O)O,inactive,–
CC(=O)O[C@@H]1CC2C3CCc4cc(OC(=O)c5ccccc5)ccc4C3CCC2(C)[C@H]1OC(C)=O (stereo not given in full),inactive,–
O=C(O)COc1ccc2ccccc2c1,inactive,–
N[C@H]1C(O)O[C@H](CO)[C@@H](O)[C@@H]1O (stereo not given in full),inactive,–
CC(=O)OC/C=C(/C)CCC=C(C)C,inactive,–
Cc1cc(N)no1,inactive,–
